Reference: PubChem BioAssay (Tox21)
Inconclusive results are not listed. Where a call stands in place of a potency, no number is given. Activity calls are given as the source filed them. Calls come from the whole dose curve; as a rule, active = well fitted inhibition curve with a large enough effect in the signal ratio in the repeat runs, with a control signal flat; inconclusive = weak or mixed curves, or effect the other way; inactive = flat fitted curve, though single readings scatter; the % refers to the signal ratio.

Biological target: D(2) dopamine receptor (Homo sapiens) (UniProt P14416)
Sequence (P14416 whole entry, looked up): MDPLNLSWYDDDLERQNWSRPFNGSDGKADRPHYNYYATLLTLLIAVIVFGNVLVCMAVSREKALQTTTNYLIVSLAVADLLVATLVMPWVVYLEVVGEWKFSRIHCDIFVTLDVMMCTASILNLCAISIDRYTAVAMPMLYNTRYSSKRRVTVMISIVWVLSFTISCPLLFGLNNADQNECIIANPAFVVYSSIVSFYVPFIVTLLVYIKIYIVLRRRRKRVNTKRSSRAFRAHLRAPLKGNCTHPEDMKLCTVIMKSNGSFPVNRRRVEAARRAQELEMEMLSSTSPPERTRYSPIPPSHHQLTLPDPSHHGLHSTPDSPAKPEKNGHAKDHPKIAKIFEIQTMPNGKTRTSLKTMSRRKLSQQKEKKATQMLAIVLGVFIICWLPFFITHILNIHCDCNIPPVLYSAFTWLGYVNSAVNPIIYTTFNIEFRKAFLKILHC
Assay: Dopamine D2 receptor (DRD2) small molecule antagonists, cell-based qHTS assay (AID 1963595)
Conditions: HEK293-DRD2 cAMP HTRF antagonist mode; series mostly up to 92.4 µM
Description: National Center for Advancing Translational Sciences [NCATS]
Division of Preclinical Innovation [DPI]
U.S. Environmental Protection Agency [EPA]
National Institutes of Environmental Health Sciences [NIEHS]
National Toxicology Program [NTP]
U.S. Food and Drug Administration [FDA]
DRD2 is the D2 subtype of the dopamine receptor, which is coupled to Gi subtype of G protein-coupled receptor. This G protein-coupled receptor inhibits adenylyl cyclase activity. The DRD2-HEK293 cell line stably expressing D2 dopamine receptor can be used for screening agonists and antagonists of interactions between D2 and its ligands. The Hek293-DRD2 cAMP assay is based on HTRF technology. It measures changes of cAMP accumulation in response to Gi coupled GPCR activation or inhibition.
Tox21 Assay Protocol Summary:
DRD2-Hek293 cells were dispensed at 600 cells/3uL/well in 1536-well white plates using a Multidrop Dispenser. After the assay plates were incubated at a 37 C/5% CO2 incubator for 24 h, 1 uL of Ro20-1724 at final concentration of 0.1 mM was transferred to the assay plate by a Flying Reagent Dispenser. Following Ro20-1724 addition, 23 nL of compound dissolved in DMSO, positive controls or DMSO only was added to the assay plates via Wako pintool station. The assay plates were incubated at room temperature for 10 min. Next, 1 uL of mixture of NKH477 (final concentration at 200 nM) and quinpirole (final concentration at 12 nM) was added into the plates. After the assay plates were incubated at room temperature for an additional 30 min, 2.5 ul/well of cAMP-d2 and 2.5 ul/well of anti-cAMP-cryptate were added respectively into the assay plates using a Flying Reagent Dispenser. The plates were incubated at room temperature for 1 h. The fluorescence intensity in the plates was measured at 340 nm excitation and 665 & 620 nm emission by an Envision plate reader.

**Q.** How did the Potency turn out when `Cc1ccccc1C(=O)N1CC/C(=N\OS(=O)(=O)O)c2ccc(Cl)cc21` was run?
**A.** Its Potency is “inactive”.

**Q.** `NCc1ccc(S(N)(=O)=O)cc1` was tested. Which Potency did it give?
**A.** Its Potency is “inactive”.

**Q.** For `CC(=O)N[C@H]1[C@H]([C@H](O)[C@H](O)CO)OC(C(=O)O)=C[C@@H]1N=C(N)N`, which Potency is on record?
**A.** Its Potency is “inactive”.

**Q.** With `C/C(=C1\CCOC(=O)S1)N(C=O)Cc1cnc(C)nc1N` as the molecule, how does the Potency read?
**A.** The Potency was “inactive”.

**Q.** How did the Potency turn out when `CCCCCCOCCOCCO` was run?
**A.** Its Potency is “inactive”.

**Q.** With `CCCC[O][Al]([O]CCCC)[O]CCCC` as the molecule, how does the Potency read?
**A.** Its Potency is “inactive”.

**Q.** How did the Potency turn out when `CCCCC(CC)COCCC#N` (stereo not given) was run?
**A.** The Potency was “inactive”.

**Q.** For `CCCCCCCCS`, which Potency is on record?
**A.** Its Potency is “inactive”.

**Q.** For `CC(C)CCOCCC(C)C`, which Potency is on record?
**A.** Its Potency is “inactive”.

**Q.** For `CCCOCCO`, which Potency is on record?
**A.** The Potency was “inactive”.

**Q.** For `CN(C)CCCNCCCN(C)C`, which Potency is on record?
**A.** The Potency was “inactive”.

**Q.** Which Potency does the source give for `Cc1ccc(C(=O)Nc2ccc(S(=O)(=O)O)c3cc(S(=O)(=O)O)cc(S(=O)(=O)O)c23)cc1NC(=O)c1cccc(NC(=O)Nc2cccc(C(=O)Nc3cc(C(=O)Nc4ccc(S(=O)(=O)O)c5cc(S(=O)(=O)O)cc(S(=O)(=O)O)c45)ccc3C)c2)c1` here?
**A.** Its Potency is “inactive”.

**Q.** With `ClCCCl` as the molecule, how does the Potency read?
**A.** Its Potency is “inactive”.

**Q.** How did the Potency turn out when `C=C(C)[C@H]1CC=C(C)CC1` was run?
**A.** Its Potency is “inactive”.

**Q.** For `O=C1CC[C@H](C(=O)N2CCCCC2)N1`, which Potency is on record?
**A.** The Potency was “inactive”.

**Q.** With `Nc1ccc(O)cc1` as the molecule, how does the Potency read?
**A.** The Potency was “inactive”.

**Q.** `CCCCC(CC)COCC1CO1` (stereo not given) was tested. Which Potency did it give?
**A.** The Potency was “inactive”.

**Q.** How did the Potency turn out when `CC(CO)c1ccccc1` (stereo not given) was run?
**A.** Its Potency is “inactive”.

**Q.** With `OCc1ccccc1O` as the molecule, how does the Potency read?
**A.** Its Potency is “inactive”.

**Q.** With `CC(C)c1cccc(C(C)C)c1N` as the molecule, how does the Potency read?
**A.** The Potency was “inactive”.

**Q.** For `CC(C)OC(C)C`, which Potency is on record?
**A.** Its Potency is “inactive”.

**Q.** How did the Potency turn out when `Cc1ccc(S(=O)(=O)O)c(C)c1` was run?
**A.** Its Potency is “inactive”.

**Q.** For `O=C(O)CONC(=O)c1ccccc1`, which Potency is on record?
**A.** The Potency was “inactive”.

**Q.** Which Potency does the source give for `CNC(=O)NC` here?
**A.** Its Potency is “inactive”.

**Q.** `CCCCCCOC(=O)c1ccccc1O` was tested. Which Potency did it give?
**A.** The Potency was “inactive”.

**Q.** For `NC(=O)Cc1cccc2ccccc12`, which Potency is on record?
**A.** Its Potency is “inactive”.

**Q.** How did the Potency turn out when `CCN(CC)S(=O)(=O)c1ccc(C(=O)O)cc1` was run?
**A.** The Potency was “inactive”.

**Q.** For `C=C(C)C(=O)OCCC[Si](Cl)(Cl)Cl`, which Potency is on record?
**A.** The Potency was “inactive”.

**Q.** Which Potency does the source give for `CC(C)c1cccc(O)c1` here?
**A.** Its Potency is “inactive”.

**Q.** How did the Potency turn out when `CC1=C(O)C(=O)OC1C` (stereo not given) was run?
**A.** The Potency was “inactive”.

**Q.** Which Potency does the source give for `COc1ccc(-c2coc3cc(O)cc(O)c3c2=O)cc1` here?
**A.** The Potency was “inactive”.

**Q.** With `CC(Cl)COP(=O)(OCC(C)Cl)OCC(C)Cl` (stereo not given) as the molecule, how does the Potency read?
**A.** The Potency was “inactive”.

**Q.** How did the Potency turn out when `Nc1ccc2c(S(=O)(=O)O)cccc2c1S(=O)(=O)O` was run?
**A.** The Potency was “inactive”.

**Q.** How did the Potency turn out when `NS(=O)(=O)c1cc2c(cc1C(F)(F)F)NC(Cc1ccccc1)NS2(=O)=O` (stereo not given) was run?
**A.** Its Potency is “inactive”.

**Q.** For `CCC(C(=O)OCCOCCN(CC)CC)c1ccccc1` (stereo not given), which Potency is on record?
**A.** The Potency was “inactive”.

**Q.** `CC(=O)Nc1c(I)cc(I)c(C(=O)O)c1I` was tested. Which Potency did it give?
**A.** Its Potency is “inactive”.

**Q.** `Cc1cn([C@H]2C[C@H](F)[C@@H](CO)O2)c(=O)[nH]c1=O` was tested. Which Potency did it give?
**A.** Its Potency is “inactive”.

**Q.** `CC(=O)NC(Cc1ccccc1)C(=O)O` (stereo not given) was tested. Which Potency did it give?
**A.** The Potency was “inactive”.

**Q.** Which Potency does the source give for `CCCN1CCCC[C@H]1C(=O)Nc1c(C)cccc1C` here?
**A.** The Potency was “inactive”.

**Q.** With `CC(=O)Nc1ccc(N=Nc2cc(C)ccc2O)cc1` as the molecule, how does the Potency read?
**A.** Its Potency is “inactive”.
